SKKanGAS inh: inhibitors of SKKanGAS S. pyogenes growth in kanamycin (SK-promoter or general growth effect); BacTiter-Glo, 6 h; inhibition, % at 7.5 µM; hit rate 1.3% among 300,000; AID 1662;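 active = mean replicate score, as percent of positive control median, at least 50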;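 also: strain carries kanamycin resistance gene driven by streptokinase promoter and grows in 40 µg/ml kanamycin; loss of luminescence reflects streptokinase promoter inhibition or plain growth inhibition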
tim23-1 inh: inhibits growth of tim23-1 mutant yeast. S. cerevisiae tim23-1 growth, BacTiter-Glo luminescence, 24 h. inhibition, % at 20 µM. AID 463212. hit rate 1.3% among 330,000;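 active = growth inhibition of the mutant yeast at or above 50%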;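 also: temperature-sensitive mutant grown at 25 °C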
TIM10 inh: inhibits growth of TIM10 yeast strain; inhibition, % at 10 µM; S. cerevisiae TIM10 strain growth, BacTiter-Glo luminescence, 24 h; hit rate 1.4% among 330,000; AID 463195;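 active = inhibition of 40% or more at the single tested concentration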;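 also: wild-type TIM10 isogenic control strain grown at permissive 25 °C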
PfHsp90 yeast 2: reduces growth (ATP signal) of yeast expressing P. falciparum Hsp90 | S. cerevisiae expressing PfHsp90, BacTiter-Glo ATP, 48 h; yeast lacking PDR1 and PDR3 efflux regulators | inhibition, % at 9.4 µM | hit rate 0.32% among 310,000 | AID 504621;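 active = every replicate shows inhibition above about 80%, whatever the replicate mean, limit read from the data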
V-ATPase pHluor: regulators of yeast V-ATPase proton transport | S. cerevisiae, pHLuorin cytosolic pH fluorescence | response, % at 10 µM | hit rate 0.37% among 350,000; in the data active = response mostly above about 7.3%, no sharp cut-off; inactive = mostly below about 5.4%; also: actives read high
tim10-1 inh: growth inhibitors of tim10-1 mutant yeast | S. cerevisiae tim10-1 ts strain growth, BacTiter-Glo, 24 h | inhibition, % at 20 µM | hit rate 2.2% among 330,000 | AID 463190;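 active = inhibition of at least 40%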;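 also: mutant grown at 25 °C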
Of the large screens only hits and unclear results are named; the others gave an inactive call. This is a sample that favours compounds with a hit; in the whole collection about 4.6% have one here.

COc1ccc(C(=O)Cn2c(C(C)=O)nc3ccccc32)cc1	none (no result: SKKanGAS inh, tim23-1 inh, TIM10 inh, tim10-1 inh)
CC1CCN(C2CC(=O)N(c3ccc(Br)cc3Br)C2=O)CC1 (stereo not drawn)	PfHsp90 yeast 2 107
NC(=O)C1=CC2C3C=CC2(O)C(=O)OC3O1 (stereo not drawn)	none (no result: SKKanGAS inh, tim23-1 inh, TIM10 inh, tim10-1 inh)
C=CCn1cc(/C=N/Nc2nc3ccccc3[nH]2)c2ccccc21	none
COc1ccc(C(=O)Cn2c(C)nc([N+](=O)[O-])c2Br)cc1	none
Cc1c(C(=O)NNC(=S)NCc2ccc(Cl)cc2)oc2ccccc12	SKKanGAS inh 82.3
CC1CN(c2sc(S(C)(=O)=O)nc2S(=O)(=O)c2ccc(Cl)cc2)CC(C)O1 (stereo not drawn)	V-ATPase pHluor 13.2
O=C(NNc1ccccc1)OCc1ccccc1	none (no result: SKKanGAS inh, tim23-1 inh, TIM10 inh, PfHsp90 yeast 2, tim10-1 inh)
Cc1cc(O)c(C(C[N+](=O)[O-])c2ccc(Cl)cc2)c(=O)o1 (stereo not drawn)	none
CCCCN1C[C@H](C)[C@@H](CC(=O)NC)C1=O	none (no result: SKKanGAS inh, tim23-1 inh, TIM10 inh, PfHsp90 yeast 2, tim10-1 inh)
COc1ccc(C(=O)NC(=S)NNC(=O)COc2ccccc2)cc1	SKKanGAS inh 88.4
CCCOC(=O)c1ccc(Oc2cn[nH]c2-c2ccc(O)cc2O)cc1	SKKanGAS inh 76
CCN(CC)c1ccc(/C=N/Nc2nc3ccccc3[nH]2)cc1	SKKanGAS inh 95 (no result: tim23-1 inh, TIM10 inh, PfHsp90 yeast 2, tim10-1 inh)
CCc1nnc(NC(=O)CSc2nc(C)cs2)s1	none
CC(C)(C)c1ccccc1OCC(=O)NCc1ccccc1	none
O=C(Nc1cccc(-c2csc(Nc3cccc(C(F)(F)F)c3)n2)c1)c1cc([N+](=O)[O-])cc(C(F)(F)F)c1	SKKanGAS inh 77.4
Cc1cc(C(=O)N/N=C/c2cc([N+](=O)[O-])ccc2O)c2ccccc2n1	SKKanGAS inh 92
CC1CCN(Cc2c(C(=O)N/N=C/c3cc(Br)ccc3O)nnn2-c2nonc2N)CC1	SKKanGAS inh 80
C[C@@H]1CN([C@H](C)CO)C(=O)CCCn2nncc2CO[C@H]1CN(C)Cc1ccccc1	none (no result: SKKanGAS inh, tim23-1 inh, TIM10 inh, PfHsp90 yeast 2, tim10-1 inh)
Oc1c(Br)cc(Br)cc1/C=N/Nc1ccc(Cl)nn1	SKKanGAS inh 84 (no result: tim23-1 inh, TIM10 inh, tim10-1 inh)
CSc1ncccc1C(=O)Nc1cccc(S(=O)(=O)N2CCCCC2)c1	none (no result: SKKanGAS inh)
C/C(=N\NC(=O)c1ccc(-c2ccccc2)cc1)C1C(=O)c2ccccc2C1=O	SKKanGAS inh 130
Cc1nn(-c2ccc(Cl)cc2)c(Cl)c1/C=N/NC(=O)c1ccc(NS(=O)(=O)c2cccs2)cc1	SKKanGAS inh 63.1
Cc1nc(NC(C)C)c2cnn(CCc3ccccc3)c2n1	none
COc1ccc(OC)c(S(=O)(=O)NC2CC(=O)N(c3cccc(F)c3)C2)c1 (stereo not drawn)	none
O=C(CSc1nc2ccccc2[nH]1)Nc1nc(-c2cccc(Br)c2)cs1	SKKanGAS inh 80.2
O=C(Cc1cccc2ccccc12)N/N=C/c1ccc2cccc(O)c2n1	SKKanGAS inh 70.5
CC(C)NC(=O)c1onc(CSc2ccc(Cl)cc2)c1C(=O)NC(C)C	none
O=C1c2ccccc2-c2c1cccc2C(=O)N1CCCCCC1	V-ATPase pHluor 14.9
COc1ccc(CN(C)S(=O)(=O)c2nnc(NC(=O)c3cccc(F)c3)s2)cc1	none
CC1CN(C(=O)CN2C(=O)NC3(CCCCCCC3)C2=O)CC(C)O1 (stereo not drawn)	none (no result: PfHsp90 yeast 2)
CC(/C=C1\SC(=S)N(c2ccc(C(=O)O)cc2)C1=O)=C\c1ccccc1	SKKanGAS inh 116
OC[C@@H]1[C@@H](c2ccc(Cl)cc2)C(c2cccc(Cl)c2)=NN1c1ccccc1	none (no result: SKKanGAS inh)
COc1ccc(S(=O)(=O)N2CCOC2CNC(=O)C(=O)NCCc2c[nH]c3ccccc23)cc1C (stereo not drawn)	none
Cc1cc(NC(=O)CSc2ccc(-c3ccc(F)cc3)nn2)no1	none
CCCOC(=O)c1ccc(Oc2c(-c3ccc(OC)cc3O)n[nH]c2C)cc1	SKKanGAS inh 61
O=C(Nc1nnc(-c2ccc(Cl)cc2)o1)c1cccc(N2C(=O)CCC2=O)c1	SKKanGAS inh 70
CC1CCN(Cc2c(C(=O)N/N=C/c3cc(Cl)ccc3O)nnn2-c2nonc2N)CC1	SKKanGAS inh 66
CCCCN1C(=O)/C(=C2\SC(N3CCCCC3)=NC2=O)c2ccccc21	none
COc1cccc(-c2nnc3sc(-c4ccccn4)nn23)c1	none
COc1ccc(C#Cc2ccc3c(c2)O[C@@H](CN(C)C(=O)Nc2cccc(OC)c2)[C@H](C)CN([C@@H](C)CO)S3(=O)=O)cc1	none (no result: SKKanGAS inh, tim23-1 inh, TIM10 inh, PfHsp90 yeast 2, tim10-1 inh)
C[C@@H]1CC=C[C@H]2[C@H]1C(=O)N(Cc1ccccc1)[C@H]2c1ccc(Br)cc1F	SKKanGAS inh 51.9
CCOC(=O)CNC(=O)CSc1nc2sc(C)c(C)c2c(=O)n1C	none
CCCn1c(/C=N/Nc2nc3ccccc3[nH]2)nc2ccccc21	none (no result: SKKanGAS inh, tim23-1 inh, TIM10 inh, tim10-1 inh)
